Our source for the outcome values is PubChem BioAssay (EPA / NIEHS).

Inconclusive results are not listed. Calls of active or inactive are those of the source. How the source made its calls: active means hit-call score of the fitted dose curve at least 0.9, where 1 is the maximum; inconclusive means response in the unintended direction; inactive means score below 0.9.

Cytochrome P450 2C19 (Homo sapiens), sequence (P33261 whole entry, looked up): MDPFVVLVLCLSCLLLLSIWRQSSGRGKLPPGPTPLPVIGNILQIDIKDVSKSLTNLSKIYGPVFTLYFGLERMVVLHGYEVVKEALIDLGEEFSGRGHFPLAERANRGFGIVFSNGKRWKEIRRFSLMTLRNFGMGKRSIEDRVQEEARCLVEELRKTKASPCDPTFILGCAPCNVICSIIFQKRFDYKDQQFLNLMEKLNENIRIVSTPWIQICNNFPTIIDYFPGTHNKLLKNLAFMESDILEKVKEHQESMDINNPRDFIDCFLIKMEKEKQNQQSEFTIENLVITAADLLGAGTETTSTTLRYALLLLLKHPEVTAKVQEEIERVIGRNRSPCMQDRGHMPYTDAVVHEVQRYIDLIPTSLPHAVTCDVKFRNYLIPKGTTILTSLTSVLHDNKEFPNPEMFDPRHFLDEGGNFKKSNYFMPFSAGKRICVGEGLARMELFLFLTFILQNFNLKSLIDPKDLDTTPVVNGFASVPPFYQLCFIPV

Read-out in the assay: Cytochrome P450 2C19 (Homo sapiens) (UniProt P33261)
Nature of the assay: CLD_CYP2C19_24hr: CellzDirect (CLD) Gene Expression Assay for xenobiotic metabolism (CYP2C19) at 24 hours (AID 2283687). How it is done:
CLD_24hr is a cell-based, multiplexed-readout assay that uses hepatocyte, a human liver primary cell, with measurements taken at 24 hours after chemical dosing in a 96-well plate.CLD_CYP2C19_24hr is one of 16 assay component(s) measured or calculated from the CLD_24hr assay. It is designed to make measurements of mRNA induction, a form of inducible reporter, as detected with chemiluminescence signals by Quantitative Nuclease Protection Assay (qNPA) technology.Data from the assay component CLD_CYP2C19_24hr was analyzed at the endpoint, CLD_CYP2C19_24hr, in the positive analysis fitting direction relative to DMSO as the negative control and baseline of activity. Using a type of inducible reporter, gain-of-signal activity can be used to understand changes in the reporter gene as they relate to the gene CYP2C19. Furthermore, this assay endpoint can be referred to as a primary readout. To generalize the intended target to other relatable targets, this assay endpoint is annotated to the cyp intended target family, where subfamily is xenobiotic metabolism.
Human hepatocyte cultures were treated daily for two consecutive days with fresh dosing solutions containing appropriate concentrations of the 320 ToxCast chemicals (chemical identities were blinded to CellzDirect and other ToxCast collaborators), vehicle control (0.2% DMSO), and positive control inducers as summarized in Table 1. Due to the large number of treatment groups and chemicals examined, the ToxCast chemicals were divided into two groups (spanning two independent cultures of hepatocytes from separate donor preparations (Hu778: ToxCast plates 1 and 2; Hu776: ToxCast plates 3 and 4). Each preparation of human hepatocyte cultures was treated with respective vehicle control, medium only control, set of six positive controls/reference chemicals for the five hepatic receptor pathways, and a subset of eight of the ToxCast chemicals (indoxacarb, pyrithiobac-sodium, norflurazon, cyhalofop-butyl, methomyl, thiram, acetochlor, and propiconazole). These replicate data, coupled with internal replicates designed within the blinded ToxCast chemical library, provided additional data to evaluate interindividual differences between hepatocyte preparations and their potential impact on chemical profiles.Cell morphology and integrity were evaluated using phase-contrast microscopy as an indicator of hepatocyte cell health (Tyson & Green, 1987). Cultures for each treatment group (i.e., media, vehicle [0.2% DMSO], positive control inducers [multiple concentrations], and the ToxCast chemicals [multiple concentrations]) were observed and cell morphology was assessed relative to vehicle control cultures at each harvest time point (0, 6, 24, or 48 h). […] Images were evaluated at the conclusion of the study to assess changes in cell integrity and account for the effects of chemical exposure on uncharacteristic changes in concentration-dependent gene expression profiles. The results from these determinations of apparent cytotoxicity were annotated (yes/no) alongside the corresponding qNPA data for reference.At the conclusion of each treatment period, hepatocyte cultures (96-well) were washed with 1 volume of HBSS, lysed by addition of 25 ul ArrayPlate lysis buffer (HTG, Tucson, AZ), and 70 ul/well of Denaturation Oil, denatured by incubation at 95C for 10 min, and frozen at approximately -70C until analysis by nuclease protection assay (qNPA) (Roberts et al., 2007). For qNPA analysis, cell lysates were thawed at 50C for approximately 30 min, qNPA probes were added, and samples were incubated at 95C for 10 min to begin the detection process by denaturing the target RNA, dissociating the duplexes and secondary structure hybridization. At the conclusion of the hybridization period, S1 nuclease reagent was added to each sample to digest all nonprotected nucleotides at 50C for 60-90 min. […]
In the case of `COP(=O)(OC)OC=C(Cl)Cl`, the outcome was inactive.
Turning to `[2H]C1([2H])[n+]2ccccc2-c2cccc[n+]2C1([2H])[2H]`, the outcome was inactive.
As to `COc1cc(OC)nc(NC(=O)NS(=O)(=O)c2cc(NC=O)ccc2C(=O)N(C)C)n1`, the compound was classed as inactive.
Take `CCS(=O)(=O)c1cccnc1S(=O)(=O)NC(=O)Nc1nc(OC)cc(OC)n1`: the call was inactive.
As for `COC(=O)c1ccccc1S(=O)(=O)NC(=O)N(C)c1nc(C)nc(OC)n1`, the entry is “inactive”; as for `CC1(C)C(C=C(Cl)Cl)C1C(=O)OC(C#N)c1ccc(F)c(Oc2ccccc2)c1` (centres undefined), “inactive”; as for `CCOc1nc(NC)nc(NC(=O)NS(=O)(=O)c2ccccc2C(=O)OC)n1`, “inactive”.
As for `CCN(CC)C(=O)SCc1ccc(Cl)cc1`, the entry is “inactive”.
As for `CC(C)OC(=O)Nc1cccc(Cl)c1`, the entry is “inactive”; as for `CNC(=O)CSP(=S)(OC)OC`, “inactive”; as for `COC(=O)c1ccccc1S(=O)(=O)NC(=O)Nc1nc(C)nc(OC)n1`, “inactive”.
`CCC(C)(NC(=O)c1cc(Cl)c(C)c(Cl)c1)C(=O)CCl` (centres undefined): the call was inactive.
As for `O=[N+]([O-])/N=C1\NCCN1Cc1ccc(Cl)nc1`, the entry is “inactive”; as for `Cc1cc(C)nc(NC(=O)NS(=O)(=O)c2ccccc2C(=O)OC2COC2)n1`, “inactive”.
`Oc1ccc(Cl)cc1Cc1ccccc1`: the result was inactive.
As for `CC[C@H](C)[C@H]1O[C@]2(C=C[C@@H]1C)C[C@@H]1C[C@@H](C/C=C(\C)[C@@H](O[C@H]3C[C@H](OC)[C@@H](O[C@H]4C[C@H](OC)[C@@H](O)[C@H](C)O4)[C@H](C)O3)[C@@H](C)/C=C/C=C3\CO[C@@H]4[C@H](O)C(C)=C[C@@H](C(=O)O1)[C@]34O)O2` (tested in a mixture with another compound), the entry is “inactive”; as for `ClC1C(Cl)C(Cl)C(Cl)C(Cl)C1Cl` (centres undefined), “inactive”; as for `Cc1[nH]c(=O)n(C(C)(C)C)c(=O)c1Cl`, “inactive”.
Turning to `CNC(=O)Oc1cccc(N=CN(C)C)c1`, the result was inactive.
`O=C(O)CCCOc1ccc(Cl)cc1Cl`: the compound was called inactive.
As for `O=S1OCC2C(CO1)C1(Cl)C(Cl)=C(Cl)C2(Cl)C1(Cl)Cl` (centres undefined), the entry is “inactive”.
`O=C(O)COc1ccc(Cl)cc1Cl`: the result was inactive.
As for `COC(=O)c1ccccc1CS(=O)(=O)NC(=O)Nc1nc(OC)cc(OC)n1`, the entry is “inactive”; as for `CCc1ccc(C(=O)NN(C(=O)c2cc(C)cc(C)c2)C(C)(C)C)cc1`, “inactive”; as for `OCCOc1ccccc1`, “inactive”.
With `N#CN` the entry was “inactive”; with `CC(C)(C)C(O)C(Oc1ccc(Cl)cc1)n1cncn1` (centres undefined), “inactive”.
As for `O=S(=O)(O)C(F)(F)C(F)(F)C(F)(F)C(F)(F)C(F)(F)C(F)(F)C(F)(F)C(F)(F)F`, the entry is “inactive”; as for `Clc1ccccc1-c1nnc(-c2ccccc2Cl)nn1`, “inactive”.
